The results in this text go back to PubChem BioAssay (NCATS).

Test [1] concerns the target Cellular tumor antigen p53 (Homo sapiens) (UniProt P04637). Briefly: Primary qHTS for small molecule compounds that upregulate eGFP-tagged delta133p53alpha (in N-terminal) cells. (AID 2060322).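 Further: series mostly up to about 56 µM; 0% = DMSO vehicle and 100% = reference activator; nearly all actives have a fitted effect of over 75% in size.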 The following applies: NCI-H358 eGFP-delta133p53alpha fluorescence, 24 h; activation: active compounds read high. The method, boiled down:
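NCI-H358 cells pre-induced 24 h with 10 ng/ml doxycycline to express N-terminal eGFP-delta133p53alpha, then dosed 24 h at 37C without doxycycline; fixed, Hoechst-stained, GFP intensity by laser scanning cytometry, normalized to DMSO (0%) and 57.5 uM 5-azacytidine (100%).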

The target is the same in test [2]. Briefly: Primary qHTS for small molecule compounds that upregulate eGFP-tagged delta133p53alpha (in C-terminal) cells. (AID 2060324).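 Further: 0% = DMSO wells and 100% = 57.5 µM 5-azacytidine.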 In a few lines: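 NCI-H358 cells with doxycycline-inducible D133p53a-eGFP (C-terminal tag), pre-induced 24 h with 100 ng/ml doxycycline, plated 800/well in doxycycline-free medium and treated 24 h at 37 °C with compound titrations. Cells were then fixed and Hoechst-stained, and GFP intensity was read by laser scanning cytometry.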
(In qHTS, concentration-response curves come from the screen itself.)

Test [3] concerns the target Aldehyde dehydrogenase, mitochondrial (Homo sapiens) (UniProt P05091). Briefly: qHTS for Inhibitors of the Aldehyde Dehydrogenase Family (ALDH2) Validation screens (AID 2061302; active means well fitted inhibition curve with a large enough effect; title and protocol of this record describe different tests;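 further: plate controls were DMSO vehicle for no effect and maximal DPI positive control response for full effect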).
For test [4], the target named is Retinaldehyde dehydrogenase 3 (Homo sapiens) (UniProt P47895). Briefly: qHTS for Inhibitors of the Aldehyde Dehydrogenase Family (ALDH1A3) Validation screen (AID 2061312). Further: on the % scale 0 is the no-effect control and ±100 the full control effect; nearly all actives have a fitted effect of over 45% in size.
Test [5] is described as follows: BET inhibitor-based combinations targeting novel dependencies in MECOM-rearranged (r) AML: OCI-AML3 cell line (AID 2202232). Further: nearly all actives have a fitted effect of over 35% in size. Further: potency means the concentration at half of the fitted maximal effect. The following applies: Potency: OCI-AML3 viability. In a few lines:
(§1)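 Here, 11-point titrations of each agent were applied to 500 seeded cells and incubated 48 hr; CellTiter-Glo signal, scaled against DMSO and empty wells, was integrated as AUC, then Z-scored within the individual line.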

The nature of test [6]: BET inhibitor-based combinations targeting novel dependencies in MECOM-rearranged (r) AML: MV-4-11 cell line (AID 2202233). Further: nearly all actives have a fitted effect of over 45% in size. Further: potency means the concentration at half of the fitted maximal effect. In a few lines:
(§2)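 Normalized to DMSO and empty-well controls, the luminescence data from CellTiter-Glo after 48 hr drug exposure were fitted across 11 concentrations. Reported metrics are area under the dose-response curve and its Z-transformed form.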

Test [7] is described as follows: BET inhibitor-based combinations targeting novel dependencies in MECOM-rearranged (r) AML: UCSD-AML1 cell line (AID 2202235). Further: nearly all actives have a fitted effect of over 40% in size. Further: potency means the concentration at half of the fitted maximal effect. The method, boiled down: as §2
A short description of test [8]: BET inhibitor-based combinations targeting novel dependencies in MECOM-rearranged (r) AML: AML-194 cell line (AID 2202237; further: nearly all actives have a fitted effect of over 40% in size; further: potency means the concentration at half of the fitted maximal effect). The method, boiled down:
as §1

A short description of test [9]: BET inhibitor-based combinations targeting novel dependencies in MECOM-rearranged (r) AML: SET-2 cell line (AID 2202231).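 Further: plate controls were DMSO treated cells for no effect and wells without cells for full effect; nearly all actives have a fitted effect of over 35% in size.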 Conditions: SET-2 AML cells viability, CellTiter-Glo luminescence, 48 h; viability: active compounds read low, series mostly up to about 46 µM. The method, boiled down: as §1
(In general: ATP-based viability assays read luminescence as a measure of living cells.)

Test [10] is described as follows: BET inhibitor-based combinations targeting novel dependencies in MECOM-rearranged (r) AML: AML-191 cell line (AID 2202236;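 further: plate controls were vehicle wells for no effect and wells without cells for full effect; nearly all actives have a fitted effect of over 35% in size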). The method, boiled down:
as §1

Test [11] in a line: BET inhibitor-based combinations targeting novel dependencies in MECOM-rearranged (r) AML: HNT-34 cell line (AID 2202234).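 Further: plate controls were vehicle wells for no effect and cell-free wells for full effect; nearly all actives have a fitted effect of over 35% in size.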 The method, boiled down:
as §2

SMILES strings stand for the structures. Values joined by “and” are separate entries in the source; they are usually repeats but may differ in a detail not shown here. Equal values may be shown once. Inconclusive results are not listed. Active and inactive are the calls of the source. Unless noted, the call rests on the fitted dose curve; in most records, active means well fitted curve in the direction sought with a large enough effect; inconclusive means small, poorly fitted or top-dose-only effect, or another doubt; inactive means no such curve, though single readings can be large; an effect the other way counts as inactive or inconclusive.

Cellular tumor antigen p53 (Homo sapiens), sequence (P04637 whole entry, looked up): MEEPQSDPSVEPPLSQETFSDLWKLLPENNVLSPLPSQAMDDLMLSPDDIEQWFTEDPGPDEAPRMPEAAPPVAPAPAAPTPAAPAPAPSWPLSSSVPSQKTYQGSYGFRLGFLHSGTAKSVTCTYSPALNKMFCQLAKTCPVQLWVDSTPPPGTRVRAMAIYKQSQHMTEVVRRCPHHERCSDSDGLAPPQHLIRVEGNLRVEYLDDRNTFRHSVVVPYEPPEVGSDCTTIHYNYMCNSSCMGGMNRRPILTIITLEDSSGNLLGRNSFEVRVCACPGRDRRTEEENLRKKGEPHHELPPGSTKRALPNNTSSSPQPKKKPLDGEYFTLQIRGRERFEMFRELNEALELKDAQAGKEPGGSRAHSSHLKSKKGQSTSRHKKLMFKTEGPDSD

Consider `O=C(c1ccc(OCCN2CCCCC2)cc1)c1c(-c2ccc(O)cc2)sc2cc(O)ccc12`, for which the activation in test [1] was 20.9% (inactive) and -56% (inactive). For the same compound, the Potency result in test [2], in [3], in test [4] and in test [7] was “inactive” in each case. The Potency is 11.8 µM (active) in test [5], 18.6 µM (active) in [6] and 20.9 µM (active) in test [8].

In the case of `Nc1nc(OCc2ccccc2)c2[nH]cnc2n1`, the activation in [1] was 4.06% (inactive). The Potency result in [2], in test [3], in test [4], in test [7] and in test [8] was “inactive” in each case.

For the compound `COc1cc(SC)ccc1C(=O)N1CCC(Cc2ccccc2)CC1`, in test [1], the activation was 14.6% (inactive). Besides, the Potency entry in test [2], in test [3], in test [4], in test [7], in test [10] and in [8] was “inactive” each time. Further, the viability (as a rule, a read-out of living cells in per cent, often relative to untreated cells) in [9] was 97% (inactive). In test [6], the Potency is 20.9 µM (active).

Take `CC(C)Cc1ccc(C(C)C(=O)O)cc1` (stereo not given): the activation in test [1] was 17.5% (inactive) and 9.01% (inactive). The Potency entry in test [2], in test [3], in test [4], in test [6], in test [11] and in test [7] was “inactive” each time. The Potency entry in test [10] and in [8] was “inactive” in each case. The viability in test [9] is 111% (inactive).

Consider `Clc1ccc(C(c2ccccc2Cl)C(Cl)Cl)cc1` (stereo not given), for which the activation in test [1] was 18.6% (inactive) and -1.36% (inactive) and 29.2% (inactive). Moreover, the Potency result in test [2], in [3], in test [4], in test [7] and in [10] was “inactive” throughout. The viability in test [9] is 70.3% (inactive).

For the compound `COc1ccc(CCN(C)CCCC(C#N)(c2ccc(OC)c(OC)c2)C(C)C)cc1OC` (stereo not given), the activation in [1] was -12.4% (inactive) and 7.69% (inactive). In addition, the Potency entry in [2], in test [3], in test [4] and in test [8] was “inactive” in each case. The viability in [9] was 94.7% (inactive). The Potency in test [7] was 16.6 µM (active).

`c1ccc([C@H]2CN3CCSC3=N2)cc1`: the activation in test [1] was 15.3% (inactive) and -0.374% (inactive). Further, the Potency result in test [2], in test [3], in [4], in test [6], in [11] and in test [7] was “inactive” throughout. Besides, the Potency entry in test [10] and in test [8] was “inactive” throughout. In test [9], the viability was 112% (inactive).

`CC(C)C[C@H](NC(=O)[C@@H](O)[C@H](N)Cc1ccccc1)C(=O)O`: the activation in [1] is -10.8% (inactive). For the same compound, the Potency result in test [2], in test [3], in test [4], in test [5], in [6] and in [11] was “inactive” in each case. The Potency entry in [10] and in test [8] was “inactive” in each case.

On to `NCCc1cnc[nH]1`, for which the activation in test [1] was -5.21% (inactive) and -25.1% (inactive) and -31.8% (inactive). Further, the Potency result in test [2], in [3], in test [5], in [11], in test [7] and in [8] was “inactive” each time. Moreover, the viability in test [9] was 93.4% (inactive). For the same compound, the Potency in [6] is 8.33 µM (active).
